# Activity calls are given as the source filed them.
# Key:
# [1] = compounds binding Alexa647 anti-His antibody – biochemical, small-molecule microarray, 635 nm fluorescence, artefact control for SMM control protein annotation, primary screen (AID 1128); settings: higher = more signal;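 also: score merges feature fluorescence with signal-to-noise for each printed compound spot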
# [2] = system: Human papillomavirus type 1a E7 protein (residues 1-88); test: HPV1a E7 small-molecule binders, primary screen, biochemical, small-molecule microarray, residues 1-88, 635 nm (AID 1129); settings: small-molecule microarray binding, fluorescence 635 nm; higher = more signal
# [3] = biological target: Focal adhesion kinase 1 (Homo sapiens) (UniProt Q05397); test: PTK2 protein binding on printed compound slides – biochemical, small-molecule microarray, 635/667 nm fluorescence, BSA, DTT, primary screen (AID 1130); settings: 635 nm fluorescence, higher = more signal;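 also: composite of spot emission at 667 nm and signal to noise over triplicate slides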
# Chain of Focal adhesion kinase 1 (Homo sapiens) (Q05397 whole entry, looked up): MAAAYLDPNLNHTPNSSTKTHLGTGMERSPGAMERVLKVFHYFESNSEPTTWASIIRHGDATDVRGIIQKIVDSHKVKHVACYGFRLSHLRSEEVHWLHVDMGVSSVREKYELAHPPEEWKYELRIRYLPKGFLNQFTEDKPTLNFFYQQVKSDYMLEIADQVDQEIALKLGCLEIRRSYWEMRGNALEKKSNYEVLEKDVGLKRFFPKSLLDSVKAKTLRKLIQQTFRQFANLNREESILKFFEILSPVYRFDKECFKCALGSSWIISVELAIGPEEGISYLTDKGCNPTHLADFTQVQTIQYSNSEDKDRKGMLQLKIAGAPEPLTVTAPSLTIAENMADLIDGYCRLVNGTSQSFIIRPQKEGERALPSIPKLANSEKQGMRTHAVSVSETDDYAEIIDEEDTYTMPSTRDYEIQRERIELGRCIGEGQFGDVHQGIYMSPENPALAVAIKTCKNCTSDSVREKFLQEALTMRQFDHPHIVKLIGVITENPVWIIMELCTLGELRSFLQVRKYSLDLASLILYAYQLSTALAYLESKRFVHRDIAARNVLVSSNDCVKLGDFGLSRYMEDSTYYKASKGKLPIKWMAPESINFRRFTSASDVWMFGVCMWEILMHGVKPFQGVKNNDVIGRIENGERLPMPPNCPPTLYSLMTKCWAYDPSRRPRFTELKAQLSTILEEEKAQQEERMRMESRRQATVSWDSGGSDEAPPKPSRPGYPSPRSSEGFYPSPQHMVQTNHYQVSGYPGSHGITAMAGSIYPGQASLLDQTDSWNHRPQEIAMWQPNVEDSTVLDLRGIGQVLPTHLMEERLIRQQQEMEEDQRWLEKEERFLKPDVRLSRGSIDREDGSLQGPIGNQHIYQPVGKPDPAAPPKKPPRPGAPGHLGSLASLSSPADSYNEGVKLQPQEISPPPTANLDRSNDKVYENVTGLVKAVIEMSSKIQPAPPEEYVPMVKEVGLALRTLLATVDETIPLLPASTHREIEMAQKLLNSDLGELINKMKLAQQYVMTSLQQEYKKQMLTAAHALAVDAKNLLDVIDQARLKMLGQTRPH
# [4] = system: Fibrinogen (Alexa647-labelled); test: Alexa647-fibrinogen binding to printed small molecules – biochemical, small-molecule microarray, 635/667 nm fluorescence, artefact control for SMM control-protein annotation, profiling panel (AID 1131); settings: fibrinogen-A647 binding fluorescence, higher = more signal;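 also: z-score merges 667 nm fluorescence with per-spot signal-to-noise over triplicate slides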
# [5] = biological target: Follistatin (Homo sapiens) (UniProt P19883); test: FST protein binding to printed compounds – biochemical, small-molecule microarray, 635/667 nm fluorescence, primary screen (AID 1132); settings: 635 nm fluorescence, higher = more signal
# Chain of Follistatin (Homo sapiens) (P19883 whole entry, looked up): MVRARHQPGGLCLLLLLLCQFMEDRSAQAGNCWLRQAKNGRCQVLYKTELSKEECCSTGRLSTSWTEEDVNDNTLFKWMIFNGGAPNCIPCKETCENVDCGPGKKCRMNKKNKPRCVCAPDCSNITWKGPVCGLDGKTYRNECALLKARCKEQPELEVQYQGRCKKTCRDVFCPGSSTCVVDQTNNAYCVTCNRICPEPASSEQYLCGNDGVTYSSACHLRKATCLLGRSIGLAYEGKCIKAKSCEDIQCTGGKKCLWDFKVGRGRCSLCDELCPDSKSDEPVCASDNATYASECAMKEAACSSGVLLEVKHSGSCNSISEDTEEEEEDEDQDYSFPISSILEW
# [6] = biological target: Fibroblast growth factor 2 (Homo sapiens) (UniProt P09038); test: basic fibroblast growth factor binding to printed compounds – biochemical, small-molecule microarray, 635/667 nm fluorescence, primary screen (AID 1133); settings: FGF2, fluorescence 635/667, higher = more signal
# Chain of Fibroblast growth factor 2 (Homo sapiens) (P09038 whole entry, looked up): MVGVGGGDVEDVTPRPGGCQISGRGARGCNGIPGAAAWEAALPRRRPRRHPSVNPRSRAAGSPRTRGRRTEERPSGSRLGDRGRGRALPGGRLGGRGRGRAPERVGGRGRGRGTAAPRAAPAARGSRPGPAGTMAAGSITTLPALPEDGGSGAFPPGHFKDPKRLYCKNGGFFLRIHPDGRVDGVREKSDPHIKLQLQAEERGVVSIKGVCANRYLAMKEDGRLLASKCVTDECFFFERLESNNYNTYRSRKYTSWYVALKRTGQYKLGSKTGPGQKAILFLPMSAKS
# [7] = JC-1 mitochondrial potential readout, lung cancer cells – cell-based, A549, JC-1 fluorescence, basal, 24 h, 100 nL, profiling panel (AID 1138); settings: higher = more signal;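 also: A549 lung adenocarcinoma cells under basal conditions with no added stimulus; test concentration not given here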
# Lefty1 = Lefty1 protein binding to printed compounds – biochemical, small-molecule microarray, 635/667 nm fluorescence, primary screen (AID 1139); settings: fluorescence 635/667, higher = more signal
# [8] = system: wheat germ agglutinin (Triticum aestivum), Alexa647-labelled; test: Alexa647-WGA lectin binding to printed small molecules – biochemical, small-molecule microarray, 635/667 nm fluorescence, artefact control for SMM control-protein annotation, profiling panel (AID 1140); settings: WGA-A647 binding, 635 nm fluorescence, higher = more signal;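 also: score merges 667 nm feature emission with signal to noise over triplicate slides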
# [9] = biological target: Luciferin 4-monooxygenase (Photinus pyralis) (UniProt P08659); test: inhibition of purified Photinus pyralis luciferase – biochemical, luminescence, purified enzyme, 2006 set, primary screen (AID 1141); settings: purified firefly luciferase, SteadyGlo luminescence, 30 min; higher = more signal, called active from +8 up or from −8 down;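 also: cell-free assay with purified firefly luciferase at 100 ng per well in PBS; test concentration not given here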
# Chain of Luciferin 4-monooxygenase (Photinus pyralis) (P08659 whole entry, looked up): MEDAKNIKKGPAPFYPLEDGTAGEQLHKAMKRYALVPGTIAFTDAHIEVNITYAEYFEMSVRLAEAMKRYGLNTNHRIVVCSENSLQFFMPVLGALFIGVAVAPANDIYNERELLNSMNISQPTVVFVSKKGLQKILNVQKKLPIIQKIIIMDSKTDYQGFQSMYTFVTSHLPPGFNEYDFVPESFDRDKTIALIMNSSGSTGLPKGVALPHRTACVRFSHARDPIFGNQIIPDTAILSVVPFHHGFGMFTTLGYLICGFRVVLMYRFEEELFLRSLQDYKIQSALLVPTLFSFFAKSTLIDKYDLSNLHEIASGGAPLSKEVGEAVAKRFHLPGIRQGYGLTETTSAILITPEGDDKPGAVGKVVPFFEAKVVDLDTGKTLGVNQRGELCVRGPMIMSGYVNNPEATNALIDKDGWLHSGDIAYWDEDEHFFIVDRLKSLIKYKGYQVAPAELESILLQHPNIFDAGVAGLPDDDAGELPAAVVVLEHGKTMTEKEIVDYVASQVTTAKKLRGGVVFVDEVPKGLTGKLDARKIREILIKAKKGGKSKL
SMILES,composite z-score [1],composite z-score [2],composite z-score [3],composite z-score [4],composite z-score [5],composite z-score [6],z-score [7],composite z-score (Lefty1),composite z-score [8],z-score [9]
CC(=O)NCCCC[C@@H]1NC(=O)[C@@H]2C[C@H](C(=O)NCCCCCN)[C@H](c3cccc(OCCO)c3)N2C1=O,0.586,1.04,0.295,0.97,1.37,1.6,0.989,1.03,0.79,0.159 (inactive)
COCCCNC(=O)[C@@]1(CCC(=O)OC(C)(C)C)N=C(c2ccc(OCCCO)cc2)O[C@H]1c1ccccc1N=[N+]=[N-],3.41,1.26,1.04,1.05,1.1,1.15,2.07,-0.167,0.548,-7.45 (inactive)
CCOC(=O)C[C@H]1[C@H](OC(=O)Cc2ccc3c(c2)OCO3)[C@@H](NC(=O)C2CCCCC2)c2cc(OCCCO)ccc2N1C(=O)c1ccccc1,0.0657,-0.0497,0.408,0.744,-0.2,0.0099,1.76,0.218,0.0468,-1.23 (inactive)
COc1cc(NN2C(C(O)c3ccc(N(C)C)cc3)C=CC3C(=O)N(c4ccccc4)C(=O)C32)cc(OC)c1OC (stereo not given),0.555,1.03,0.0507,0.945,1.22,-0.223,0.0531,0.0646,0.885,0.11 (inactive)
COCCOC(=O)N1C(=O)[C@@]2(c3cc(C#CC4=CCCCC4)ccc31)[C@H](C(=O)Nc1nc3ccccc3s1)[C@H]1C(=O)O[C@H](c3ccccc3)[C@H](c3ccccc3)N1[C@@H]2c1ccc(O)cc1,0.174,1.21,1.38,0.362,1.39,1.7,-2.1,0.869,0.529,-1.5 (inactive)
CC(C)c1ccc(NN2C(C(O)c3ccc(F)cc3)C=CC3C(=O)N(c4ccccc4)C(=O)C32)cc1 (stereo not given),0.651,1.24,0.515,0.989,1.16,-0.15,-0.559,0.138,0.886,-2.01 (inactive)
COCC(=C=CC[C@H](O)c1ccccc1OCCO)C[C@H](O)c1ccccn1,0.247,0.128,-0.17,-0.473,1.02,0.262,1.5,0.426,-0.0118,-1.02 (inactive)
O=C1OCCC=C[C@H]2OC34C=CCN(Cn5nnc6ccccc65)C(=O)[C@H]3N(CCCO)C(=O)[C@@H]4C12 (stereo not given in full),-0.0275,-1.46,-0.519,-0.975,-0.676,-0.446,-0.9,-0.935,-0.0152,0.0251 (inactive)
COc1ccc([Si](C)(C)[C@@H]2[C@@H](CC(=O)N3Cc4ccccc4C[C@H]3CO)O[C@]3(C(=O)N(Cc4ccc(N5C(=O)c6cccc7cccc5c67)cc4)c4ccccc43)[C@H]2C)cc1,0.0827,1.18,0.949,0.706,1.33,1.59,1.2,1.11,0.323,-1.05 (inactive)
CC(C)C(CO)N1C(=O)[C@@H]2C3C(=O)OCCC/C=C\[C@H]3OC23C=CCN(Cn2nnc4ccccc42)C(=O)[C@@H]13 (stereo not given in full),2.67,-0.233,-0.0444,-1.18,-0.0048,-1.08,-0.477,-0.0488,-0.422,-0.0817 (inactive)
COc1ccc([Si](C)(C)[C@H]2[C@H](CC(=O)N3Cc4ccccc4C[C@H]3CO)O[C@@]3(C(=O)N(Cc4ccc(N5CCOC5=O)cc4)c4ccccc43)[C@@H]2C)cc1,1.14,0.923,0.109,0.339,1.32,1.39,0.516,1.22,0.396,-0.246 (inactive)
CCOC(=O)C1=C[C@@H](C(C)C)N(S(=O)(=O)c2ccc(C)cc2)[C@H]1c1ccc(C(F)(F)F)cc1,0.922,1.22,0.224,0.975,0.929,0.604,2.67,0.895,0.909,0.612 (inactive)
COC(=O)c1c(CC[C@@H](CO)NC(=O)N[C@@H](C)Cn2cc(-c3ccccn3)nn2)oc(C(C)=O)c1C(=O)OC,1.73,-0.0012,-0.291,-0.676,1.28,0.707,-0.467,0.936,0.184,0.641 (inactive)
CC(C)N1CC=CC23O[C@@H]4C=CCCOC(=O)C4[C@H]2C(=O)N(CCCO)[C@@H]3C1=O (stereo not given in full),0.939,-0.0707,0.248,-1.09,-0.0801,-0.565,-1.31,-0.0004,-0.467,0.0763 (inactive)
NCCCCCCNC(=O)[C@@H]1C[C@@H]2C(=O)N[C@@H](CCCCN)C(=O)N2[C@@H]1c1ccc(O)cc1,1.91,0.153,0.353,-1.97,0.998,1,-0.903,0.731,0.961,0.715 (inactive)
COc1cc2c(cc1O)C(C1CC1)N(Cc1cccc(OC(F)(F)F)c1)CC2 (stereo not given),-0.144,-0.922,-0.662,-1.03,0.167,0.357,-1.46,-0.255,-0.181,0.187 (inactive)
[N-]=[N+]=NCc1ccccc1C[C@@]1(C(N)=O)N=C(c2ccc(OCCCO)cc2)O[C@@H]1c1ccccc1,2.4,1.03,0.572,0.67,0.367,-0.457,0.078,-0.642,1.3,-0.857 (inactive)

SMILES,composite z-score [1],composite z-score [2],composite z-score [3],composite z-score [4],composite z-score [5],composite z-score [6],z-score [7],composite z-score (Lefty1),composite z-score [8],z-score [9]
C=CCOC(=O)[C@@]1(Cc2ccccc2)C[C@H]2CO[C@H](c3ccc(OC)cc3)N2C1=O,0.848,0.191,0.575,0.494,0.3,0.186,0.272,0.55,0.133,-0.0402 (inactive)
CCCN1C(=O)[C@]2(Cc3ccccc31)N=C(c1ccc(OCCCO)cc1)O[C@@H]2c1ccccc1,1.18,1.22,0.867,0.971,1.3,0.716,-0.23,0.56,1.11,-0.133 (inactive)
CC1=C2[C@@H](CCc3ccccc3)OB(O)C[C@@H]2[C@@H]2C(=O)N(C)C(=O)[C@@H]2C1,-0.463,0.591,0.0327,0.762,0.587,0.509,-0.0475,0.617,0.344,0.143 (inactive)
COCCOC(=O)N1C(=O)[C@@]2(c3cc(C#CC4(O)CCCCCC4)ccc31)[C@H](C(=O)N1CCc3cc(OC)c(OC)cc3C1)[C@H]1C(=O)O[C@H](c3ccccc3)[C@H](c3ccccc3)N1[C@@H]2c1ccc(OCCO)cc1,0.244,0.867,1.06,0.682,1.29,1.32,-1.11,1.23,0.475,-1.07 (inactive)
COCCOC(=O)N1C(=O)[C@@]2(c3cc(C#CCCO)ccc31)[C@H](C(=O)Nc1nc3ccccc3s1)[C@H]1C(=O)O[C@H](c3ccccc3)[C@H](c3ccccc3)N1[C@@H]2c1ccc(O)cc1,2.54,1.24,0.978,0.919,1.38,1.28,-0.137,1.05,0.777,0.57 (inactive)
CCCCCC1=C2CNC(C)(C(=O)OC)C=C2C(C)C1=O (stereo not given),1.46,-0.575,-0.108,-0.833,-0.642,-0.328,1.01,-0.427,0.234,2.31 (inactive)
CCOC(=O)C[C@H]1[C@H](OC(=O)Cc2ccc3c(c2)OCO3)[C@@H](NC(=O)c2ccc3ccccc3n2)c2cc(OCCCO)ccc2N1C(=O)c1ccc2ccccc2n1,0.267,0.496,0.629,0.913,0.497,0.13,3.18,0.37,0.754,-1.83 (inactive)
CC(C)C(CO)N1C(=O)[C@@H]2C3C(=O)OCCC/C=C\[C@H]3OC23C=CCN(c2ccc4ccccc4c2)C(=O)[C@@H]13 (stereo not given in full),-0.236,-0.696,0.374,-1.62,-0.0619,-1.02,0.723,0.0124,0.562,-0.526 (inactive)
CCCCC[C@H]1OC[C@@]23C=C(Br)[C@@H](CC12)[C@@]1(CO1)C3=O (stereo not given in full),2.98,-0.327,0.215,-0.411,0.0488,-0.165,0.617,0.505,-0.407,-0.0658 (inactive)
[N-]=[N+]=Nc1ccccc1C[C@@]1(C(N)=O)N=C(c2ccc(OCCCO)cc2)O[C@@H]1c1ccccc1N=[N+]=[N-],1.76,1.23,0.0444,0.637,0.062,-0.0354,-0.498,-0.37,0.0911,-4.2 (inactive)
C=C[C@H](C)[C@H](OC(=O)Nc1ccc(SC)cc1)c1ccc(OCCO)cc1,0.677,1.05,0.0085,0.519,0.376,1.2,-1.38,0.427,1.07,-7.94 (inactive)
CCOC(=O)C1=CC[C@@H](c2ccccc2F)N(S(=O)(=O)c2ccc(C)cc2)[C@H]1c1ccccc1,0.477,1.07,0.13,0.756,0.685,0.0808,1.4,0.644,0.349,1.56 (inactive)
CC(c1ccccc1)C(O)C1C=CC2C(=O)N(C)C(=O)C2N1Nc1ccccc1 (stereo not given),1.79,1.24,0.322,1.02,0.777,-0.579,-0.0184,-0.17,1.21,0.206 (inactive)
CC(C)[Si]1(C(C)C)OCc2cc(-c3ccc(-c4ccc(Cl)c(Cl)c4)o3)nc(-c3ccccc3)c21,-0.534,-1.65,-0.838,-1.32,-0.751,-0.94,-0.447,-0.21,-0.0496,-1.07 (inactive)
CCCC=C(CCC)[C@@H](NC(=O)C(C)(C)C)c1ccc(C(=O)OC)cc1,0.933,1.01,0.451,0.972,0.156,-0.764,2.85,-0.947,0.995,1.91 (inactive)
CC[C@@H]1O[Si](C(C)C)(C(C)C)c2c1cc(-c1cc(C)c(OC)c(C)c1)nc2-c1ccc(Oc2ccccc2)cc1,-0.23,-0.772,-0.29,-1.22,-0.261,-0.315,-0.413,0.287,0.1,1.09 (inactive)

# From PubChem BioAssay
